# Measurements: PubChem BioAssay
# Active and inactive are the calls of the source. How the calls were made is not given here.
# Test system: Aerobactin synthetase IucA (Klebsiella pneumoniae, hypervirulent)
# Experiment: IucA enzyme inhibition, biochemical, LOPAC library, absorbance readout (AID 1346212);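 further: 100% = no compound wells and 0% = no enzyme wells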
# Conditions: IucA enzyme assay, absorbance (OD) readout; stronger effect = lower value;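 tested at 8 µM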
row,Compound,remaining activity
1,COc1cc(C(=O)OCCCN2CCCN(CCCOC(=O)c3cc(OC)c(OC)c(OC)c3)CC2)cc(OC)c1OC,116% (inactive)
2,NC(N)=NC(N)=Nc1cccc(Cl)c1,102% (inactive)
3,CNCCNS(=O)(=O)c1cccc2cnccc12,102% (inactive)
4,C/C(=C\c1ccc(C(=O)O)cc1)c1ccc2c(c1)C(C)(C)CCC2(C)C,97.8% (inactive)
5,Cn1cc(C(=O)OCC2CCN(CCNS(C)(=O)=O)CC2)c2ccccc21,104% (inactive)
6,CC(=O)c1ccc(S(=O)(=O)NC(=O)NC2CCCCC2)cc1,127% (inactive)
7,Ic1ccc(N2CCN(Cc3c[nH]c4ncccc34)CC2)cc1,115% (inactive)
8,C[C@]12C=CC(=O)C=C1CC[C@H]1[C@@H]3C[C@@H](O)[C@](O)(C(=O)CO)[C@@]3(C)C[C@H](O)[C@@]12F,110% (inactive)
9,[N-]=[N+]=Nc1ccc(C(=O)CSC[C@H](NC(=O)CC[C@H](N)C(=O)O)C(=O)NCC(=O)O)cc1,116% (inactive)
10,CNC[C@H](O)c1ccc(O)c(O)c1,94.5% (inactive)
11,C[C@]12CC[C@@H]3c4ccc(O)cc4C[C@@H](CCCCCCCCCS(=O)CCCC(F)(F)C(F)(F)F)[C@H]3[C@@H]1CC[C@@H]2O (stereo not given in full),115% (inactive)
12,O=C(c1cc(O)c(O)c([N+](=O)[O-])c1)c1ccccc1F,104% (inactive)
13,OC[C@H]1NC[C@H](O)[C@@H](O)[C@@H]1O,100% (inactive)
14,C=C(C)C1CC=C(C(=O)O)CC1 (stereo not given),82.4% (inactive)
15,CN1[C@@H]2CC[C@H]1CC(OC(=O)C(CO)c1ccccc1)C2 (stereo not given in full),95% (inactive)
16,CC(COc1ccc(/C=C/c2ccccc2)cc1)[N+](C)(C)C (stereo not given),104% (inactive)
17,O=C1NCN(c2ccccc2)C12CCN(CCCC(c1ccc(F)cc1)c1ccc(F)cc1)CC2,104% (inactive)
18,O=C(O)[C@@H]1C[C@H](C(=O)O)N1,109% (inactive)
19,NC(=O)c1cn(Cc2c(F)cccc2F)nn1,117% (inactive)
20,O=C(OCCN1CCCCC1)c1c[nH]c2ccccc12,102% (inactive)

row,Compound,remaining activity
1,CCCC1O[C@@H]2C[C@H]3[C@@H]4CCC5=CC(=O)C=C[C@]5(C)[C@H]4[C@@H](O)C[C@]3(C)[C@]2(C(=O)CO)O1 (stereo not given in full),115% (inactive)
2,COc1ccc(C(=O)NCc2cccnc2)cc1C(=O)NCc1cccnc1,103% (inactive)
3,O=c1onc2cnc3ccccc3n12,112% (inactive)
4,Brc1c(NC2=NCCN2)ccc2nccnc12,105% (inactive)
5,COc1[nH]c2ccc(F)cc2c1C(=O)OCC1CCN(CCNS(C)(=O)=O)CC1,124% (inactive)
6,COc1ccc2c(c1)CC[C@@H]1[C@@H]2CC[C@]2(C)[C@@H](NCCCCCCN3C(=O)CCC3=O)CC[C@@H]12,119% (inactive)
7,Clc1ccc(Cn2c(CN3CCCC3)nc3ccccc32)cc1,115% (inactive)
8,N#C/C(=C\c1ccc(O)c(O)c1)C(=O)N1CCc2ccccc21,107% (inactive)
9,[Li+],102% (inactive)
10,CCNC(=O)[C@H]1O[C@@H](n2cnc3c(N)nc(NCCc4ccc(CCC(=O)O)cc4)nc32)C(O)[C@H]1O (stereo not given in full),109% (inactive)
11,CCn1c(=O)[nH]c2cc(Cl)c(Cl)cc21,98.7% (inactive)
12,OCc1ccc(-c2nn(Cc3ccccc3)c3ccccc23)o1,118% (inactive)
13,Nc1cc(=O)[nH]c(N)n1,126% (inactive)
14,C[C@]12C[C@H](O)[C@H]3[C@@H](CCC4=CC(=O)CC[C@@]43C)[C@@H]1CC[C@@H]2C(=O)CO,110% (inactive)
15,CCNC(=O)N1CCN(CCCC(c2ccc(F)cc2)c2ccc(F)cc2)CC1,112% (inactive)
16,C(=C\c1ccccc1)/CN1CCN(C(c2ccccc2)c2ccccc2)CC1,113% (inactive)
17,Cc1cn([C@H]2C=C[C@@H](CO)O2)c(=O)[nH]c1=O,106% (inactive)
18,Cc1ccccc1/C=C/C1=NCCN1,120% (inactive)
19,CC(=O)SCC[N+](C)(C)C,117% (inactive)
20,CN1[C@@H](CC(=O)c2ccccc2)CCC[C@H]1C[C@H](O)c1ccccc1,115% (inactive)
